# Laboratory results reported in the supplement of paper PMC4166925.
# ± gives the standard deviation of the averaged measurements. Over roughly 33,000 sequences, “E-score (dimensionless, -0.5 to 0.5)” has its median near -0.049; the highest 2% begin near 0.37. The sample as a whole holds a higher share of the highest values than the screen did.
# Tested on: T1, PmTbr T-box DNA-binding domain (GST fusion)
# T1 sequence: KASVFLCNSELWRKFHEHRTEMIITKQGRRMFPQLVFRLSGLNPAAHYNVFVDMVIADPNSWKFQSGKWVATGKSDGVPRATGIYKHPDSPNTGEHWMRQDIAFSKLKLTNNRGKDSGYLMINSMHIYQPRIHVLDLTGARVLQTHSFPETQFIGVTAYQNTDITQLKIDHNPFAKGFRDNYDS
# Test: PBM E-score of 8-mer (E-score (dimensionless, -0.5 to 0.5)); Tbr is Tbrain of the sea star Patiria miniata (Pm) or the sea urchin Strongylocentrotus purpuratus (Sp); higher = stronger binding preference
# Conditions: the construct has about 5 more residues each side
# In short: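 GST-fused Tbr T-box DNA-binding domains (the whole T-box plus about five flanking residues) were expressed in BL21 E. coli at 20 °C and purified by glutathione affinity chromatography. Universal Agilent oligonucleotide arrays were made double-stranded by primer extension, incubated with 200 nM protein in PBS (pH 7.5), then scanned and quantified. Every ungapped 8-mer was scored from probe intensities. The Universal PBM Analysis Suite gave each word an enrichment E-score, averaged over duplicate arrays.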
row,Sequence,PBM E-score of 8-mer
1,CGAAGGGA,0.00651 ± 0.088
2,CCGACACA,0.37 ± 0.028
3,CAAGTTGA,0.116 ± 0.0034
4,GTGTGCTA,0.3066 ± 0.0011
5,CCATCAGG,0.0307 ± 0.054
6,AATGACAC,0.355 ± 0.0044
7,AAGACATT,-0.203 ± 0.097
8,CTCCTGCC,-0.0358 ± 0.0023
9,ATTATTCG,-0.0471 ± 0.044
10,ATATAGCG,0.0197 ± 0.053
11,CACGTTGG,0.261 ± 0.0042
12,ATCAGAAG,-0.0178 ± 0.033
13,ACCTGTGC,0.0647 ± 0.0069
14,TCGTGAAA,0.279 ± 0.018
15,CTTCCCCC,-0.166 ± 0.07
16,ATCATAGC,0.0043 ± 0.09

row,Sequence,PBM E-score of 8-mer
1,ATGTTGAA,-0.107 ± 0.017
2,ATCTCAAC,0.0437 ± 0.036
3,TGATCACA,0.20944 ± 9.2e-05
4,ACGCTTCT,0.106 ± 0.035
5,GGGTGTTA,0.4737 ± 0.00077
6,ACTATGCC,-0.0992 ± 0.096
7,CATCACAG,0.109 ± 0.038
8,ACATTCGC,0.267 ± 0.042
9,AGTGTGGA,0.354 ± 0.0036
10,CTCGCATC,0.176 ± 0.033
11,GCTCTAAC,0.0585 ± 0.0059
12,ACTTGTGA,0.411 ± 0.0095
13,TAGTGAGA,0.278 ± 0.022
14,CGCGACAC,0.375 ± 0.02
15,ACCCAGTA,-0.234 ± 0.012
16,CCTCGCGA,0.281 ± 0.00058
